# From ChEMBL document CHEMBL3988442, “University of Dundee, Small-Polar-MMV Screening Library” (2021)
# The campaign covered roughly 48,000 compounds. About 13,000 (27%) showed an effect of 50% or more. Some of the results follow.
# Tested on: Wolbachia pipientis
# Test: Anti-Wolbachia Cell-Based Screen
# Type: functional
# Parameters: scale not given: in the data most compounds retested in dose-response had high values
# Conditions: 5 µM
row,Compound,Percent Effect [%]
1,O=C(O)C(F)(F)F.O=C(O)C(F)(F)F.O=C(O)C(F)(F)F.c1cncc(OCc2n[nH]c3c2CN(Cc2cccs2)C3)c1,-32.3
2,CCNC(=O)CNC(=O)Nc1c(F)cc(F)cc1-c1ccccc1,120.1
3,CN(c1cccc2ccccc12)S(=O)(=O)c1cc(C(=O)O)cs1,-12.64
4,Cc1ccc(N2CCC(NCc3cnc(C4CCC4)s3)CC2)nc1,10.22
5,O=C(CCC1CCCN(C(=O)CCN2CCCCO2)C1)N1CCCC1 (configuration not stated),3.672
6,CC(C)c1nnc(NC(=O)c2cccc(OCC(F)(F)F)n2)[nH]1,-13.63
7,OCC1COCCN(Cc2cc(C3CCCCC3)no2)C1 (configuration not stated),-1.346
8,CC(C)NC(=O)N[C@H]1C[C@@H](c2nc(-c3ccc(F)cc3)no2)N(C)C1,-4.692
9,CNC(=O)c1ccc(C2CN(C(=O)c3c[nH]nc3C)CCO2)nc1 (configuration not stated),101.4
10,CS(=O)(=O)NC(=O)c1nnn(-c2cccc(F)c2)c1C1CC1,110.8
11,Cc1ccc(F)cc1CC(=O)N1CC[C@@]2(O)CCNC[C@H]2C1,-17.57
12,Cc1ccc(C(=O)NCC2(O)CCOCC2)cc1F,-12.72
13,Cc1nc(C)c(C(=O)NCCNC(=O)Cc2ccccc2)s1,4.586
14,CCc1noc(C)c1C(=O)NCc1c(C)nn(CCOC)c1C,-2.688
15,CCc1noc(CN2CCN(C(=O)c3ccccc3F)CC2)n1,117.4
16,Cc1ccc(NC(=O)NC(C)Cn2cccn2)cc1 (configuration not stated),-6.589
17,CC(=O)c1ccc(C(=O)N2C[C@@H]3CC[C@H](C2)N(Cc2ccccc2)C3)s1,-1.466
18,CNc1nc(C(=O)N2CCCC(CO)(CCCOC)C2)cs1 (configuration not stated),-13.19
19,CC(C)NC(=O)N1CCCn2cnc(CO)c2C1.O=C(O)C(F)(F)F,89.15

row,Compound,Percent Effect [%]
1,Fc1cccc(-c2nnn3c2COC(CNCc2cccs2)C3)c1.O=C(O)C(F)(F)F (configuration not stated),3.148
2,Clc1ccc2nc(N3CCC(NCCCC4CCOC4)CC3)sc2c1 (configuration not stated),5.411
3,CS(=O)(=O)NC1CCCN(C(=O)NCc2ccoc2)C1 (configuration not stated),92.13
4,CN1CC(Nc2nc3c(cnn3C(C)(C)C)c(=O)[nH]2)CCC1=O (configuration not stated),10.78
5,CC(NC(=O)COCC(F)(F)F)c1nnc2n1CCCCC2 (configuration not stated),88.58
6,CC(=O)NCCC(=O)NC1(c2ccc(Cl)c(Cl)c2)CC1,3.477
7,COc1c(C2CCCN2C(=O)c2cccc(C(N)=O)c2)c(C)nn1C (configuration not stated),8.718
8,COc1ccc(CC(=O)N2CC(=O)NCC(C)(C)C2)cc1,81.26
9,CCc1csc(CCNC(=O)C2CC(=O)N(C(C)C)C2)n1 (configuration not stated),2.498
10,O=C(c1cnns1)N1CCN(c2ccc(F)cc2Cl)CC1,-2.521
11,CNc1ncc(CN(C)Cc2cc3n(n2)CCNC3)cn1,11.28
12,CC(C)n1nc(CN2CCCC2=O)c2c1CN(C(=O)c1ccc[nH]1)C2,104.5
13,COc1cc(C)cc(C(C(=O)O)N2CCN(C3CCCC3)CC2)c1OC (configuration not stated),-14.27
14,O=C(CN1CCCC1Cn1cncn1)NC(C1CC1)C1CC1 (configuration not stated),-5.289
15,COc1cccc(CN(C)Cc2[nH]c3ccccc3c2C)c1O,10.98
16,Cc1nc2c(c(C)c1CC(=O)NCc1cccs1)c(=O)[nH]n2C,165.2
17,CC(c1nc(C2CC2)no1)N1CCN(CCCN2CCCC2=O)CC1 (configuration not stated),95.99
18,CCOC(=O)C1CN(C(=O)COC)Cc2ncn(CC)c21 (configuration not stated),-5.507
19,COCc1ccc(CNC(=O)CN2CCc3ccccc32)cc1,-11.7

row,Compound,Percent Effect [%]
1,CCOCCCNc1nc2c(s1)c(C)nn2C,6.024
2,CCS(=O)(=O)N1CCO[C@H]2[C@H](OCC3CCCC3)CC[C@@H]21,-19.91
3,COc1cc(N2CC[C@@H]3O[C@@H](C(=O)NCCN(C)C)C[C@@H]32)ncn1,104.9
4,CC(C)OC(=O)N1CCCCC1CCn1cccn1 (configuration not stated),30.12
5,CC(c1nc(C2CC2)no1)N1CCN(CC(=O)N2CCOCC2)CC1 (configuration not stated),99.5
6,CN(C)C1COC2(CCN(Cc3nccs3)CC2)C1.O=C(O)C(F)(F)F.O=C(O)C(F)(F)F (configuration not stated),52.92
7,CNC(=O)NC(=O)CN1CCC(c2c[nH]c3ccc(OC)cc23)CC1,-6.098
8,CC(C)(C)CC(=O)N1CSCC1C(=O)NCc1cccc(C#N)c1 (configuration not stated),-25.6
9,COc1cccc(C(=O)NS(=O)(=O)c2cccc(C#N)c2)c1,105.7
10,Cc1ccc2c(ccn2CCC(=O)N2CCC(C(N)=O)CC2)c1,23.62
11,c1cnn(CC2CN(Cc3nc(-c4ccsc4)no3)CCO2)c1 (configuration not stated),-8.782
12,CN(C)C(=O)[C@H]1C[C@H]2OCC[C@H]2N(Cc2ccc(F)cc2)C1.O=C(O)C(F)(F)F,-2.638
13,COc1ccc(OC)c(CCNC(=O)NC(C)Cn2ccnc2)c1 (configuration not stated),-5.904
14,CSCC(=O)Nc1ncc(I)cc1C,-3.012
15,O=C1CCN(C(=O)C2(c3ccc(F)cc3)CCOCC2)CCN1,5.245
16,COc1ccc(-c2n[nH]c(C)c2CC(=O)N2CCOCC2)cc1,82.2
17,O=C(C1CCCC1)N1CCN(Cc2nc(-c3ccco3)no2)CC1,3.823
18,Cn1cc(C(=O)N2CCC(Cc3nccs3)CC2)cn1,0.6928
19,Cc1ccc(-c2ncc(CN3CCN(S(N)(=O)=O)CC3)s2)o1,2.671
